From PubChem BioAssay AID1259318 (Sanford-Burnham Center for Chemical Genomics, 2017)
In all, about 370,000 compounds went through this assay and about 3,000 (0.81%) were called active.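 How the source made its calls: active means activity above about 14% (limit read from the data; passing the limit was not always enough); inactive means the rest.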 The sample as a whole holds a higher share of actives than the screen did.

These compounds were tested against Nuclear receptor subfamily 1 group D member 1 (Homo sapiens) (UniProt P20393) (assay: modulators of Rev-erb alpha DNA binding, primary screen, biochemical, FITC-DNA, fluorescence polarization, uHTS (AID 1259318;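 further: 0% = DMSO wells with 35 nM protein and 100% = DMSO wells with 750 nM protein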)). Conditions: Rev-erbα–FITC-DNA binding, 90 min, at 10 µM, stronger effect = higher value.
Sequence of Nuclear receptor subfamily 1 group D member 1 (Homo sapiens) (P20393 whole entry, looked up): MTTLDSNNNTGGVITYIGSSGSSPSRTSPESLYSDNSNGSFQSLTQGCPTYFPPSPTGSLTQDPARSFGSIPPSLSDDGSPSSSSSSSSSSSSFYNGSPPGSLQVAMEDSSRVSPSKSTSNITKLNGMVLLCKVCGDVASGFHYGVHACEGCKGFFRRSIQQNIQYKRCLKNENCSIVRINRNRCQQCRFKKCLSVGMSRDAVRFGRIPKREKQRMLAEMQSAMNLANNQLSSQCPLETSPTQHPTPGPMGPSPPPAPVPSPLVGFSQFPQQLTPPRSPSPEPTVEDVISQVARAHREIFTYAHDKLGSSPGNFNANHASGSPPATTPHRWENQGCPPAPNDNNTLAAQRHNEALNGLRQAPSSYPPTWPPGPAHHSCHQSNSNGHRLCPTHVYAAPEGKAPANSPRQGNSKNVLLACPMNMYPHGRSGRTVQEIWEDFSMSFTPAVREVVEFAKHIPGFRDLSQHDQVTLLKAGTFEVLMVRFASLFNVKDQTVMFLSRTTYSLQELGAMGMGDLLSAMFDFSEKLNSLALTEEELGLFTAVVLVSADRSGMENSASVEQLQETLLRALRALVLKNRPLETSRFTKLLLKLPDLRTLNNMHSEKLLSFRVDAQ
`Cc1cc(Br)cn2c(Cc3ccccc3C(F)(F)F)c(-c3ccc(C#N)cc3)nc12` was tested, and the activity was 16.1% (inactive).
With `COC(=O)c1ccc(NC(=O)c2cc(Cl)ccc2OC)cc1` the activity was 46.1% (active).
`CCN1/C(=C\c2ccc3ccccc3[n+]2CC)Sc2cc(C)ccc21` was tested, and the activity was 73.3% (active).
In the case of `C/C(=N\NC(N)=S)c1ccncc1`, the activity is reported as 0.98% (inactive).
`Cc1nnc(OCC(=O)NCCC2=CCCCC2)c2ccccc12` was tested, and the activity was -2.75% (inactive).
With `O=C(NCCCN1CCCCCC1)c1ccc(N2CCCC2=O)cc1` the activity was -2.08% (inactive).
`CCOc1ccc(NC(=O)CSc2ncnc3c2sc2ccccc23)cc1` was tested, and the activity was 298% (active).
`Cc1cc(Br)cn2c(Cc3cccc(F)c3)c(-c3cccc(Br)c3)nc12` was tested, and the activity was 8.77% (inactive).
In the case of `O=C(CSc1ccc(-c2ccc(F)cc2)nn1)Nc1ccc2c(c1)OCCO2`, the activity is reported as -5.86% (inactive).
`COc1ccc(N(Cc2ccc(N(C)C)cc2)C(=O)c2ccc(S(C)(=O)=O)cc2)cc1` was tested, and the activity was -2.66% (inactive).
For `CC1(C)Cc2nc3sc4c(SCC(=O)NC(c5ccccc5)c5ccccc5)ncnc4c3cc2CO1`, the activity was 199% (active).
For `CCC(C)C1(C2CCCC2)NC(=O)NC1=O` (stereo not given), the activity was 16.3% (active).
For `CC(C)(C)c1ccc(C(=O)Nc2cc(Cl)c(Br)cc2C(=O)O)cc1`, the activity was -8.64% (inactive).
`C=CCC1(CC=C)CCCN1C(=O)c1cc(COc2ccc(-n3cncn3)cc2)on1` was tested, and the activity was 3.62% (inactive).
For `CCCCCCCCCCCCCCCCO`, the activity was 2.41% (inactive).
With `COCCCNc1nc2c(-c3cccc(C(F)(F)F)c3)nnn2c2ccccc12` the activity was 15.6% (inactive).
In the case of `COc1cc2c(cc1NC(=O)COC(=O)/C=C/c1ccccc1)oc1ccccc12`, the activity is reported as -1.34% (inactive).
In the case of `Cc1nonc1NC(=O)CSc1nc2ccccc2cc1C#N`, the activity is reported as 39.8% (active).
`O=[N+]([O-])c1ccc(NCCCO)c(C(F)(F)F)c1` was tested, and the activity was -1.69% (inactive).
For `CCN(CC)C(=O)CC[C@@H]1CC[C@]2(CCCN(S(=O)(=O)C3CCCCC3)C2)O1`, the activity was -2.68% (inactive).
With `COc1ccc(CCNC(=O)CSc2nnc(-c3cccc(F)c3)o2)cc1OC` the activity was 6.95% (inactive).
`CS(=O)(=O)c1ccc(-c2nnn(CC(=O)Nc3ccc4c(c3)OCCO4)n2)cc1` was tested, and the activity was 6.46% (inactive).
In the case of `CC(C)C[C@@H]1Cc2[nH][nH]c(=O)c2[C@H](CCc2ccccc2)O1`, the activity is reported as -3.25% (inactive).
`Cc1ccc(C(=O)C2CCN(CC(=O)NCCC(C)C)CC2)cc1` was tested, and the activity was -0.72% (inactive).
In the case of `O=C(COC(=O)c1cc([N+](=O)[O-])ccc1NCc1ccccc1)NC1CCCCC1`, the activity is reported as -4.56% (inactive).
In the case of `O=C(CNC(=O)c1ccc(Cl)cc1Cl)NCC(=O)Nc1ccccc1N1CCOCC1`, the activity is reported as -3.17% (inactive).
With `O=C1c2ccccc2C(Nc2ccc3c(c2)OCCO3)N1Cc1ccco1` (stereo not given) the activity was -1.18% (inactive).
In the case of `Cc1nc2cc(NC(=O)CSc3nc4c(C)cccc4cc3C#N)ccc2s1`, the activity is reported as 95.7% (active).
`CCOC(=O)c1sc(=NC(=O)/C=C/c2cccs2)n(C)c1C` was tested, and the activity was -0.21% (inactive).
`Cc1c(Br)cc(C(=O)N2CCCCCC2)c(C)c1C` was tested, and the activity was -0.12% (inactive).
For `COc1ccccc1C(=O)Nc1ccnn1C1CCN(Cc2cnn(C)c2)CC1`, the activity was 4.21% (inactive).
With `Cc1ccc(CNCc2ccc3c(c2)OCO3)c(C)c1` the activity was -1.18% (inactive).
In the case of `Cc1cc(NC(=O)Cn2nc(C(F)(F)F)c3c2CCCC3)no1`, the activity is reported as -1.28% (inactive).
For `C=C(C)C(=O)O[C@H]1C/C(C)=C\C(=O)/C=C(\C)[C@H](O)[C@@H]2OC(=O)C(=C)[C@@H]21`, the activity was -13.3% (inactive).
With `C[C@H]1O[C@@H](O[C@H]2[C@@H](O)C[C@H](O[C@H]3[C@@H](O)C[C@H](O[C@H]4CC[C@]5(C)C6C[C@@H](O)[C@]7(C)[C@@H](C8=CC(=O)OC8)CC[C@]7(O)C6CC[C@@H]5C4)O[C@@H]3C)O[C@@H]2C)C[C@H](O)[C@@H]1O` (stereo not given in full) the activity was 2.73% (inactive).
In the case of `O=C1CC2(CCCC2)Oc2ccc(Cl)cc21`, the activity is reported as 1.88% (inactive).
With `CCOc1ccccc1N1CCN(C(=S)Nc2ccc(S(N)(=O)=O)cc2)CC1` the activity was -6.97% (inactive).
`COc1ccc(S(=O)(=O)N2CCOCC2)cc1NC(=O)CSc1ncnc2ccccc12` was tested, and the activity was -2.02% (inactive).
In the case of `NC(N)=Nc1nc2ccc(Br)cc2c(=O)[nH]1`, the activity is reported as 20.6% (active).
With `CC(C)N(C(=O)CSc1nc(COc2ccccc2)nc2ccccc12)C(C)C` the activity was 4.08% (inactive).
For `CCN(CC)CCCC(C)Nc1ccnc2cc(Cl)ccc12` (stereo not given), the activity was -0.22% (inactive).
With `C=CCOc1cccc(CNn2cn[nH]c2=S)c1` the activity was -6% (inactive).
For `Cc1cccc(N(CC(=O)Nc2ccc(-c3nc4ccc(C)cc4s3)cc2)S(C)(=O)=O)c1`, the activity was 35.6% (active).
For `CCC(C)NC(=O)c1cc(Cl)ccc1OC` (stereo not given), the activity was -0.16% (inactive).
With `CCn1c(=O)cc(SCC(=O)NCCC2=CCCCC2)c2ccccc21` the activity was -0.99% (inactive).
With `COc1ccc(C(=O)NCC2CCCCC2)cc1S(=O)(=O)N1CCCC1` the activity was 3.18% (inactive).
For `C=CCNC(=O)CC12CC3CC(C1)CC(CC(=O)NCC=C)(C3)C2`, the activity was 27.5% (active).
In the case of `Cc1ccc(NC(=O)CSc2sc3c(O)cc(=O)[nH]c3c2C#N)cc1C`, the activity is reported as -17.5% (inactive).
For `CN(C(=O)CSc1nnc(-c2n[nH]c3ccccc23)o1)c1ccccc1`, the activity was -0.39% (inactive).
In the case of `CCCn1c(O)c(CN2CCCC(C)C2)c(C)c(C#N)c1=O` (stereo not given), the activity is reported as 8.88% (inactive).
For `CC1=CC[C@H](C(C)(C)O)CC1`, the activity was 1.53% (inactive).
`COc1ccc(-n2c(SCC(=O)Nc3ccccc3-c3ccccc3)nnc2-c2cccnc2)cc1` was tested, and the activity was -5.08% (inactive).
In the case of `O=C(Nn1c(SCc2ccc([N+](=O)[O-])cc2)nc2ccccc2c1=O)c1ccc(F)cc1`, the activity is reported as 0.27% (inactive).
For `Cc1cc(NCc2cccnc2)no1`, the activity was 2.81% (inactive).
With `CCc1ccccc1NC(=O)CSc1nnc(-c2cccs2)o1` the activity was -8.53% (inactive).
